Source: PubChem BioAssay AID1159580 (chemical genetic matrix, 2015)
Hit rate of the full screen: of about 5,500 compounds, about 2,000 (36%) were called active. Another 18% or so got no clear call; they are omitted. Rule as the data show it: active = normalized growth mostly below about 0.91 (no sharp cut-off); inconclusive = no clear call, values can overlap the other calls; inactive = mostly above about 0.92. The list shows a part of the results.

Assay: chemical genetic growth profiling, strain panel (AID 1159580);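 also: tested at 20 µM; growth read once vehicle control cultures reached saturation at 30 °C; 1 = growth at the plate median or of vehicle wells; lower values mean less growth of the strain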
Conditions: growth OD
[1] = S. cerevisiae deletion strains, locus YAL013W, strain DEP1, active compounds read low
[2] = S. cerevisiae deletion strains, locus YBR021W, strain FUR4, active compounds read low
[3] = S. cerevisiae deletion strains, locus YBR229C, strain ROT2, active compounds read low
[4] = S. cerevisiae deletion strains, locus YCL029C, strain bik1, active compounds read low
[5] = S. cerevisiae deletion strains, locus YDL035C, strain GPR1, active compounds read low
[6] = S. cerevisiae deletion strains, locus YDL074C, strain BRE1, active compounds read low
[7] = S. cerevisiae deletion strains, locus YDL101C, strain DUN1, active compounds read low
[8] = S. cerevisiae deletion strains, locus YDL185W, strain tfp1, active compounds read low
[9] = S. cerevisiae deletion strains, locus YDL192W, strain arf1, active compounds read low
[10] = S. cerevisiae deletion strains, locus YDR101C, strain arx1, active compounds read low
[11] = S. cerevisiae deletion strains, locus YDR162C, strain NBP2, active compounds read low
[12] = S. cerevisiae deletion strains, locus YDR318W, strain mcm21, active compounds read low
[13] = S. cerevisiae deletion strains, locus YDR388W, active compounds read low
[14] = S. cerevisiae deletion strains, locus YDR502C, strain sam2, active compounds read low
[15] = S. cerevisiae deletion strains, locus YEL061C, strain CIN8, active compounds read low
[16] = S. cerevisiae deletion strains, locus YER110C, active compounds read low
[17] = S. cerevisiae deletion strains, locus YER155C, strain BEM2, active compounds read low
[18] = S. cerevisiae deletion strains, locus YER167W, strain BCK2, active compounds read low
[19] = S. cerevisiae deletion strains, locus YGL078C, strain dbp3, active compounds read low
[20] = S. cerevisiae deletion strains, locus YGL086W, strain mad1, active compounds read low
[21] = S. cerevisiae deletion strains, locus YGL248W, strain PDE1, active compounds read low
[22] = S. cerevisiae deletion strains, locus YGR135W, strain pre9, active compounds read low
[23] = S. cerevisiae deletion strains, locus YGR252W, strain gcn5, active compounds read low
[24] = S. cerevisiae deletion strains, locus YHR030C, strain SLT2, active compounds read low
[25] = S. cerevisiae deletion strains, locus YHR079C, strain IRE1 (second series), active compounds read low
[26] = S. cerevisiae deletion strains, locus YHR094C, strain hxt1, active compounds read low
[27] = S. cerevisiae deletion strains, locus YHR129C, strain ARP1, active compounds read low
[28] = S. cerevisiae deletion strains, locus YHR200W, strain rpn10, active compounds read low
[29] = S. cerevisiae deletion strains, locus YIL066C, strain RNR3, active compounds read low
[30] = S. cerevisiae deletion strains, locus YIL073C, strain SPO22, active compounds read low
[31] = S. cerevisiae deletion strains, locus YIL125W, strain kgd1, active compounds read low
[32] = S. cerevisiae deletion strains, locus YIR030C, strain dcg1, active compounds read low
[33] = S. cerevisiae deletion strains, locus YJL095W, strain BCK1, active compounds read low
[34] = S. cerevisiae deletion strains, locus YJL134W, strain LCB3, active compounds read low
[35] = S. cerevisiae deletion strains, locus YJL168C, strain set2, active compounds read low
[36] = S. cerevisiae deletion strains, locus YJL187C, strain SWE1 (second series), active compounds read low
[37] = S. cerevisiae deletion strains, locus YJR043C, strain POL32, active compounds read low
[38] = S. cerevisiae deletion strains, locus YKL068W, active compounds read low
[39] = S. cerevisiae deletion strains, locus YKR001C, strain vps1, active compounds read low
[40] = S. cerevisiae deletion strains, locus YLR039C, strain RIC1, active compounds read low
[41] = S. cerevisiae deletion strains, locus YLR058C, strain SHM2, active compounds read low
[42] = S. cerevisiae deletion strains, locus YLR102C, strain apc9, active compounds read low
[43] = S. cerevisiae deletion strains, locus YLR262C, strain YPT6, active compounds read low
[44] = S. cerevisiae deletion strains, locus YLR268W, strain sec22, active compounds read low
[45] = S. cerevisiae deletion strains, locus YLR330W, strain CHS5, active compounds read low
[46] = S. cerevisiae deletion strains, locus YLR342W, strain FKS1 (second series), active compounds read low
[47] = S. cerevisiae deletion strains, locus YLR371W, strain rom2, active compounds read low
[48] = S. cerevisiae deletion strains, locus YLR418C, strain cdc73, active compounds read low
[49] = S. cerevisiae deletion strains, locus YML016C, strain PPZ1, active compounds read low
[50] = S. cerevisiae deletion strains, locus YML032C, strain rad52, active compounds read low
[51] = S. cerevisiae deletion strains, locus YML124C, strain tub3, active compounds read low
[52] = S. cerevisiae deletion strains, locus YMR078C, strain ctf18, active compounds read low
[53] = S. cerevisiae deletion strains, locus YMR223W, strain ubp8, active compounds read low
[54] = S. cerevisiae deletion strains, locus YMR307W, strain GAS1, active compounds read low
[55] = S. cerevisiae deletion strains, locus YNL067W, strain RPL9B, active compounds read low
[56] = S. cerevisiae deletion strains, locus YNL153C, strain GIM3, active compounds read low
[57] = S. cerevisiae deletion strains, locus YNL233W, strain BNI4, active compounds read low
[58] = S. cerevisiae deletion strains, locus YNL250W, strain rad50, active compounds read low
[59] = S. cerevisiae deletion strains, locus YNL271C, strain bni1, active compounds read low
[60] = S. cerevisiae deletion strains, locus YNL298W, strain CLA4, active compounds read low
[61] = S. cerevisiae deletion strains, locus YNL307C, strain MCK1, active compounds read low
[62] = S. cerevisiae deletion strains, locus YNL322C, strain KRE1, active compounds read low
[63] = S. cerevisiae deletion strains, locus YNR052C, strain pop2, active compounds read low
[64] = S. cerevisiae deletion strains, locus YOL012C, strain htz1
[65] = S. cerevisiae deletion strains, locus YOL147C, strain pex11, active compounds read low
[66] = S. cerevisiae deletion strains, locus YOR061W, strain CKA2, active compounds read low
[67] = S. cerevisiae deletion strains, locus YOR069W, strain VPS5, active compounds read low
[68] = S. cerevisiae deletion strains, locus YOR136W, strain idh2, active compounds read low
[69] = S. cerevisiae deletion strains, locus YOR144C, strain elg1, active compounds read low
[70] = S. cerevisiae deletion strains, locus YOR184W, strain ser1, active compounds read low
[71] = S. cerevisiae deletion strains, locus YOR316C, strain cot1, active compounds read low
[72] = S. cerevisiae deletion strains, locus YPR119W, strain clb2, active compounds read low
[73] = S. cerevisiae deletion strains, locus YPR141C, strain kar3, active compounds read low
[74] = S. cerevisiae deletion strains, locus YPR163C, strain tif3, active compounds read low
[75] = S. cerevisiae deletion strains, locus YPR167C, strain met16, active compounds read low
[76] = S. cerevisiae deletion strains, strain wtn01, active compounds read low

Measured: normalized growth

COC(=O)[C@]1(C)CC[C@]2(C)CC[C@]3(C)C4=CCc5c(cc(O)c(O)c5C)[C@]4(C)CC[C@@]3(C)C2C1 (stereo not given in full)
inactive: [1] 0.992 | [2] 0.985 | [3] 0.989 | [4] 0.98 | [5] 0.968 | [6] 0.915 | [7] 0.975 | S. cerevisiae deletion strains, locus YDL134C, strain PPH21, active compounds read low 1.01 | [8] 0.984 | [9] 0.968 | [10] 0.947 | [11] 0.992 | [12] 0.994 | [13] 0.983 | [14] 0.961 | [15] 0.991 | [16] 0.978 | [17] 0.992 | [18] 0.992 | [19] 0.981 | [20] 0.94 | [21] 0.985 | S. cerevisiae deletion strains, locus YGR078C, strain PAC10, active compounds read low 0.971 | [22] 0.99 | [23] 1.09 | [24] 0.994 | [25] 0.982 | [26] 0.978 | [27] 0.962 | [28] 0.986 | [29] 0.969 | [30] 0.983 | [31] 0.975 | [32] 0.982 | [33] 0.958 | [34] 0.991 | [35] 0.978 | [36] 0.961 | [37] 0.989 | S. cerevisiae deletion strains, locus YKL009W, strain mrt4, active compounds read low 1.03 | [38] 0.977 | S. cerevisiae deletion strains, locus YKL085W, strain MDH1 (second series), active compounds read low 0.977 | S. cerevisiae deletion strains, locus YKL085W, strain MDH1, active compounds read low 0.977 | [39] 0.937 | [40] 0.945 | [41] 0.983 | [42] 0.984 | [43] 0.938 | [44] 0.939 | [45] 0.988 | [46] 0.953 | [47] 0.955 | [49] 0.982 | [50] 1.01 | [51] 0.98 | [52] 0.958 | [53] 0.984 | S. cerevisiae deletion strains, locus YMR263W, strain SAP30, active compounds read low 0.998 | [54] 0.954 | [55] 0.998 | [56] 0.973 | [57] 0.951 | [58] 0.977 | [59] 0.979 | [60] 1.01 | [61] 0.962 | [62] 0.993 | [63] 0.985 | [64] 1.1 | [65] 0.998 | [66] 0.981 | [67] 0.984 | [68] 0.966 | [69] 0.973 | [70] 0.902 | [71] 0.983 | [72] 0.971 | [73] 0.968 | [74] 0.968 | [75] 0.976 | [76] 0.929
active: [48] 0.802

CC(=O)OCC1(C)CCC2(C)CCC3(C)C4=CCc5c(cc(OC(C)=O)c(OC(C)=O)c5C)C4(C)CCC3(C)C2C1 (stereo not given)
inactive: [1] 1.01 | [2] 0.994 | [3] 1.02 | [4] 1.01 | [5] 1.02 | [6] 1.04 | [7] 1.02 | [8] 1.01 | [9] 1.01 | [10] 0.974 | [11] 1.04 | [12] 1.01 | [13] 0.997 | [14] 0.984 | [15] 1.01 | [16] 0.999 | [17] 1.01 | [18] 1 | [19] 1 | [20] 0.998 | [21] 1.04 | [22] 1 | [23] 0.992 | [24] 1.02 | [25] 1 | [26] 1.02 | [27] 1.02 | [28] 1.01 | [29] 1.02 | [30] 1.02 | [31] 1 | [32] 1 | [33] 1.04 | [34] 1.01 | [35] 1.01 | [36] 1.02 | [37] 1.02 | [38] 1.01 | [39] 0.997 | [40] 1.03 | [41] 1.02 | [42] 1 | [43] 1.07 | [44] 1 | [45] 1.01 | [46] 1.01 | [47] 1.01 | [48] 1.07 | [49] 1.02 | [50] 1 | [51] 0.997 | [52] 1.01 | [53] 1.01 | [54] 1.07 | [55] 1.03 | S. cerevisiae deletion strains, locus YNL128W, strain TEP1, active compounds read low 1.01 | [56] 1.02 | [57] 1.03 | [58] 1 | [59] 0.999 | [60] 1 | [61] 1 | [62] 1.02 | [63] 1.01 | [64] 1.15 | [65] 0.993 | [66] 1.02 | [67] 1.01 | [68] 0.998 | [69] 0.994 | [70] 1.04 | [71] 1 | [72] 1 | [73] 1.01 | [74] 1.02 | [75] 1 | [76] 1.03 | S. cerevisiae strains, strain wild type, active compounds read low 0.992
